Screen size: about 360,000 compounds; about 11,000 (3.1%) were called active. No stated cut-off is given here; in the data, active means activity change below about -30%; inactive means the rest. The list comes from a sample in which actives are over-represented; it also holds similar structures and randomly drawn compounds.
On the % scale 0 is the no-effect control and ±100 the full control effect.

Chain of D(1A) dopamine receptor (Homo sapiens) (P21728 whole entry, looked up): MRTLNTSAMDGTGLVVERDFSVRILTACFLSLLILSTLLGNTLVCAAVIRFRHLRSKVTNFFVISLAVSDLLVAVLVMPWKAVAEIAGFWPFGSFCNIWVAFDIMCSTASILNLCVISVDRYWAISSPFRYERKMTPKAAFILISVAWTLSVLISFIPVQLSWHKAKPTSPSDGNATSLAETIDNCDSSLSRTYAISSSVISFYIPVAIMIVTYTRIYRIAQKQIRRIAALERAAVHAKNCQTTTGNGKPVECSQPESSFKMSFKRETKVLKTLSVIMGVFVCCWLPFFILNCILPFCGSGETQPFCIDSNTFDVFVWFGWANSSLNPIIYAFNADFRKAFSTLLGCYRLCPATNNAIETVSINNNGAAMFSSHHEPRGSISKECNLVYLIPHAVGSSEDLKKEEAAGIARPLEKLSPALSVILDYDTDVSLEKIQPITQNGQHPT

The assay addresses D(1A) dopamine receptor (Homo sapiens) (UniProt P21728). Briefly: Antagonist of Human D 1 Dopamine Receptor: qHTS. As to conditions: HEK293 TREx D1 cells, calcium flux, dopamine EC80; at 10 µM; stronger effect = lower value. The source says:
Dopamine receptors (DARs) are involved in the etiology and/or therapy of a number of neuropsychiatric and endocrine disorders. For instance, all receptor-based antiparkinsonian drugs work via stimulating the […] DAR subtype whereas all FDA-approved antipsychotic agents are antagonists of this receptor. […] There are three different types of allosteric modulators that we are seeking, two of which will stimulate or augment receptor signaling, allosteric agonists and potentiators, while the third, allosteric antagonists, will attenuate receptor signaling. The present primary screening assay measures compound antagonism after an EC80 addition of dopamine by tracking calcium flux in a […], inducible Hek293 Trex D1 cell line. NIH Chemical Genomics Center [NCGC] NIH Molecular Libraries Probe Centers Network [MLPCN] MLPCN Grant: NS064831-01 Assay Submitter (PI): David Sibley
Freshly passaged cells are plated in 1536 well black, clear bottom plates at a density of 4000 cells/well in 3 ul of complete media containing 1x tetracycline inducer. After an overnight incubation at 30 C in 5% CO2, cells are loaded with 2 ul of the no wash Calcium Assay Kit (ABD Bioquest) and incubated at room temperature for 30 to 90 minutes. Agonist read: A 10 cycle (1 second/cycle) baseline measurement is taken and then the FDSS online 1536 pintool delivers 23 nl of compound library (as well as dopamine controls) to the plate. The plate is measured for kinetically at 1 cycle/sec for 180 seconds. Following the 180 second read, 1 ul of an EC80 (negative modulation assay) is delivered by an onboard pipette head. Measurements are taken kinetically for an additional 180 seconds.
For the compound `CC(C)NC(=O)NC(=O)CSc1nnc(-c2ccccc2F)n1N`, the activity change, negative = inhibition is 2.73% (inactive). Consider `O=C(Cn1c(=O)nc(-c2ccccc2)c2cc(Cl)ccc21)NCc1ccc(Cl)cc1`, for which the activity change, negative = inhibition is 7.3% (inactive). Consider `Cc1cc2oc(C(=O)N(Cc3ccc(Cl)cc3)Cc3ccco3)c(C)c2cc1Cl`, for which the activity change, negative = inhibition was -1.03% (inactive).

Consider `CNS(=O)(=O)c1cccc(C(=O)NCC2CCCCC2)c1`, for which the activity change, negative = inhibition is 15.5% (inactive). The figure for `O=S(=O)(c1ccc(Cl)cc1)c1nnn2c1nc(NC1CCCC1)c1sccc12` is -19.7% (inactive). The result for `COc1cccc(CNCCc2c[nH]c3ccccc23)c1OCc1ccccc1F` reads -35.2% (active); that for `Fc1ccc2[nH]c3c(N4CCN(Cc5ccc6c(c5)OCO6)CC4)ncnc3c2c1`, -7.57% (inactive). The result for `CC(C)c1ccc(NC(=O)c2ccc3c(O)c(S(=O)(=O)c4ccccc4)c(=O)[nH]c3c2)cc1` reads -2.13% (inactive); that for `CCOc1ccc(CNCCSc2nnnn2C)cc1`, -2.56% (inactive). As to `CN1CCN(C(=O)/C(=C\c2ccc3c(c2)OCO3)NC(=O)c2cccs2)CC1`, the activity change, negative = inhibition was -1.26% (inactive). As for `CC[C@@]12C(=O)N(c3ccccc3)C(=O)N1[C@H](c1ccc(Br)cc1)[C@@H]1C(=O)N(C(C)(C)C)C(=O)[C@@H]12`, the activity change, negative = inhibition was -1.44% (inactive).

Take `COc1ccc(C(F)(F)F)cc1NC(=O)c1sc2nc(-c3cccs3)ccc2c1N`: the activity change, negative = inhibition was -1.54% (inactive).

With `Cc1cc(Nc2ccccc2)n(C(=O)c2ccc(N)cc2)n1`, the activity change, negative = inhibition is -35.8% (active). The result for `CCCNC(=O)c1ccc2c(c1)ncn2-c1ccc(C)cc1C` reads -21.9% (inactive); that for `CCc1ccccc1NC(=O)c1cnn(-c2ccc(F)cc2)c1C1CCNCC1`, -15.1% (inactive); that for `CC(C)(C)NCCCOc1ccc(Cl)cc1C(C)(C)C`, -4.49% (inactive). Take `O=C(Nc1ccc2c(c1)OCCO2)C1CCCC1`: the activity change, negative = inhibition was -32.7% (active). The result for `CCOC(=O)c1c(-c2ccc(OC)cc2)oc2ccc(OCc3ccc(C(=O)OC)cc3)cc12` reads 4.56% (inactive); that for `CCOC(=O)c1ccc(CSc2nnc3cc(C)c4ccccc4n23)cc1`, 11.8% (inactive). The figure for `CN(C)c1ccc(-n2cccc2/C=N/n2cnnc2)cc1` is 10% (inactive). The result for `COc1ccc(C(=O)NCCc2ccc(S(N)(=O)=O)cc2)cc1OC` reads -31% (active).

For the compound `CN(C)[C@@H]1C(=O)C(C(N)=O)=C(O)[C@@]2(O)C(=O)C3=C(O)c4c(O)ccc(Cl)c4[C@@H](O)[C@H]3C[C@@H]12`, the activity change, negative = inhibition was -42.8% (active). The result for `Cc1ccc(Nc2nnc(SC(C)C(=O)NC3CC3)s2)cc1` (stereo not given) reads -6.59% (inactive). The figure for `Cc1ccsc1C1C(C#N)=C(N)OC2=C1C(=O)CC(C)(C)C2` (stereo not given) is -36.3% (active).

Turning to `CCOc1ccccc1CNCc1c(C(=O)O)c(C)n(Cc2ccc(C)cc2)c1C`, the activity change, negative = inhibition was 0.5% (inactive). Turning to `O=C(Nc1cccc([N+](=O)[O-])c1)Nn1cnnc1`, the activity change, negative = inhibition is -44.2% (active). For the compound `Cc1ccc(OCC(=O)OC(C)CN(C)Cc2ccccc2)cc1` (stereo not given), the activity change, negative = inhibition was -3.69% (inactive). The result for `Cc1nnc(NC(=O)CSc2nc3c([nH]c4ccccc43)c(=O)n2-c2cccc(Cl)c2)s1` reads -3.1% (inactive); that for `COc1ccc(NS(=O)(=O)c2ccc(N3CCN(CCO)CC3)c([N+](=O)[O-])c2)cc1`, -20.8% (inactive); that for `CC(=O)N1CCCc2cc(S(=O)(=O)N3CCC(C(=O)NCc4ccc(F)cc4)CC3)ccc21`, -2.54% (inactive). The result for `CN1CC(c2ccccc2)C2(COc3ccccc3C2=O)C12C(=O)Nc1ccccc12` (stereo not given) reads -39.3% (active). As for `CSc1nn(Cc2cccc(C)c2)c(N)c1S(=O)(=O)c1ccccc1`, the activity change, negative = inhibition was -16.3% (inactive). The result for `N#Cc1nc(COc2ccc(Cl)cc2)oc1N1CCCC1` reads -31.6% (active). The figure for `CCn1c(CNC(=O)c2ccc(OC)c(OC)c2)nnc1SCC(=O)Nc1ccccc1` is -0.592% (inactive); for `O=C(c1ccc(C(F)(F)F)cc1)N1CCC(c2nc(-c3ccc(S(=O)(=O)N4CCCC4)cc3)no2)CC1` it is -0.206% (inactive).

With `COCCCNC(=S)N1CCN(c2nc(-c3cccc(OC)c3)cs2)CC1`, the activity change, negative = inhibition is -31% (active). The figure for `O=C(Cn1cc(SCc2ccccc2)c2ccccc21)N1CCCCC1` is -7.17% (inactive); for `CCc1nnc(SCc2nc(-c3cccc(C)c3)oc2C)c2cc3sc(C)cc3n12` it is 8.82% (inactive); for `COc1ccc(NC(=O)c2cc3cc(C)ccc3n2C)cc1` it is 7.2% (inactive). As for `CCCCOC(=O)c1[nH]c(C)c(C(=O)OC)c1C`, the activity change, negative = inhibition was -0.924% (inactive). The figure for `COc1ccccc1CNC(=O)COc1ccc(C)nc1[N+](=O)[O-]` is 4.17% (inactive); for `Cc1ccc(C)c(S(=O)(=O)n2cnc3ccccc32)c1` it is 1.78% (inactive).

As for `Cc1ccc(C(=O)N/C(=C/c2cccs2)C(=O)NCC2CCCO2)cc1` (stereo not given), the activity change, negative = inhibition was -5.41% (inactive).

In the case of `CC(C)(C)c1ccc(C(CC(=O)O)NS(=O)(=O)Cc2ccccc2)cc1` (stereo not given), the activity change, negative = inhibition was -2.49% (inactive).

Consider `CCOC(=O)C1=C(CSc2nccn2C)NC(=O)NC1c1ccc(OC)cc1` (stereo not given), for which the activity change, negative = inhibition is -35% (active). The figure for `COc1ccc(NC(=O)c2cnc(Nc3ccc(C)c(Cl)c3)c3ccccc23)cc1OC` is 0.261% (inactive). Turning to `COC(=O)[C@H](Cc1ccccc1)NC(=O)Nc1ccc(S(N)(=O)=O)cc1`, the activity change, negative = inhibition is -6.59% (inactive). The result for `O=C(O)c1ccc(/C=C2\SC(=S)N(NC(=O)c3ccc(Br)cc3)C2=O)cc1` reads -2.74% (inactive); that for `Cn1nnnc1Sc1ncnc2scc(-c3ccccc3[N+](=O)[O-])c12`, -0.145% (inactive); that for `CCOC(=O)c1c(NC(=O)CSc2cn(CC)c3ccccc23)sc2c1CCC2`, -30.9% (active). The figure for `C=C1c2c(Cl)ccc(O)c2C(O)=C2C(=O)[C@]3(O)C(O)=C(C(N)=O)C(=O)[C@@H](N(C)C)[C@@H]3[C@@H](O)C12` (stereo not given in full) is -4.29% (inactive); for `CCCS(=O)(=O)N1CCCC(C(=O)NCc2ccco2)C1` (stereo not given) it is 6.64% (inactive); for `Cc1ccc(-c2nc(C#N)c(NCCCn3ccnc3)o2)cc1` it is 5.54% (inactive). The result for `COc1cc(NS(=O)(=O)c2ccc(NC(=O)c3ccc(S(=O)(=O)N4CCCCC4)cc3)cc2)ncn1` reads -62.1% (active); that for `CCOc1ccc(C2C(C(=O)Nc3ccc(Cl)cc3)=C(C)Nc3nc(C(F)(F)F)nn32)cc1` (stereo not given), 10.7% (inactive).

For `CCOC(=O)c1cc(-c2ccccc2)n(-c2cccc(C(=O)Nc3cc(OC)cc(OC)c3)c2)c1C`, the activity change, negative = inhibition was -24.9% (inactive). On to `O=C(COC(=O)Cc1ccccc1F)NCCc1ccccc1`, for which the activity change, negative = inhibition was -27% (inactive). The figure for `Cc1ccccc1NC(=O)CN1C(=O)C(C)(C)c2ccccc21` is 10.3% (inactive). The result for `O=C(COc1ccc(Cl)cc1)N(Cc1ccco1)Cc1ccco1` reads -16.4% (inactive). In the case of `CCOc1ccccc1NC(=O)CSc1ncc(S(=O)(=O)c2ccc(C(C)(C)C)cc2)c(=O)[nH]1`, the activity change, negative = inhibition was 10.4% (inactive).

Turning to `Cc1nnc(N2CCC(C(=O)Nc3ccc(F)cc3)CC2)c2nn(-c3ccc(Cl)cc3)c(C)c12`, the activity change, negative = inhibition was -3.69% (inactive).

With `COC(=O)c1cnn(-c2ccc(C(=O)Nc3ccc(OC(F)(F)F)cc3)cc2)c1N`, the activity change, negative = inhibition is -10.8% (inactive). The figure for `O=C(NCC(c1ccc2c(c1)OCO2)N1CCN(c2ccccc2)CC1)C(=O)Nc1ccccc1F` (stereo not given) is 4.02% (inactive); for `Cc1c(NC(=O)/C=C/C(=O)O)cccc1[N+](=O)[O-]` it is -41.8% (active). The figure for `COc1ccc(NC(=O)c2ccc3nc(CCc4ccccc4)oc3c2)c(OC)c1` is 0.958% (inactive). The result for `CCOC(=O)C1CCCN(C(=O)c2ccc(C)c(S(=O)(=O)N3CCCCC3)c2)C1` (stereo not given) reads -1.15% (inactive).

For the compound `O=C(O)CCCc1ccccc1`, the activity change, negative = inhibition was -31.7% (active). On to `CCNC(=O)CC1C(=O)N(c2ccc(F)cc2)C(=O)N1Cc1ccc(C)cc1` (stereo not given), for which the activity change, negative = inhibition is -4.84% (inactive). The result for `Cc1ccc(NC(=O)CSc2nc3ccccc3c3nc(CCn4cncc4C)nn23)cc1F` reads -2.83% (inactive); that for `COc1cccc(NC(=O)CN2C(=O)c3ccccc3Sc3ncccc32)c1`, 5.53% (inactive); that for `OCc1ccc(OCCCOc2cccc3cccnc23)cc1`, -4.17% (inactive).

With `CCCS(=O)(=O)c1ncc(Cl)c(C(=O)Nc2scc(-c3ccccc3)c2C(=O)OCC)n1`, the activity change, negative = inhibition is -10.7% (inactive). The figure for `Cc1ccc(Cl)cc1NC(=O)COC(=O)CC(C)(C)C` is 4.47% (inactive); for `CC(=O)Nc1ccc(NC(=O)CSc2nnc3c4cc(Br)ccc4n(C)c3n2)cc1` it is -2.66% (inactive).

On to `Cc1ccc(S(=O)(=O)NCCC(=O)NCc2ccc(Cl)cc2)cc1C`, for which the activity change, negative = inhibition is -35.7% (active). The figure for `Cc1ccc(NC(=O)OCCNC(=O)c2ccncc2)cc1` is -26.6% (inactive); for `Cc1cccc(OCC(=O)NC2CC(C)(C)NC(C)(C)C2)c1` it is 0.221% (inactive); for `COc1ccc(C(=O)NC(C)CCc2ccccc2)c(OC)c1` (stereo not given) it is -36.3% (active). The result for `CC(C)c1ccc(NC(=O)Cn2ncc3ccccc32)cc1` reads -8.47% (inactive); that for `O=C(CCn1ccc2cc(S(=O)(=O)N3CCCC3)ccc21)NCc1cccc(Cl)c1`, 11.5% (inactive). The figure for `CCCn1nc(Oc2nc(NC(C)C)nc(N(C)C)n2)ccc1=O` is -79.5% (active); for `CCOC(=O)c1ccc(NC(=O)C2CCN(S(=O)(=O)c3ccc4c(c3)CCCC(=O)N4)CC2)cc1` it is 2.67% (inactive); for `CN(c1ccc(O)cc1)c1nc(-c2cccnc2)cs1` it is 1.14% (inactive). `Cc1cccc(N2CCN(c3ccc(C(=O)O)cc3NC(=O)c3ccccc3F)CC2C)c1` (stereo not given): the activity change, negative = inhibition was 20.1% (inactive). The figure for `COc1ccc(CNC(=O)c2cc3c(=O)[nH]c4ccc(C)cc4c3s2)c(OC)c1` is 1.68% (inactive); for `Cc1ccc(NC(=O)CCCNC(=O)c2ccc(Cl)cc2)cc1S(=O)(=O)N1CCOCC1` it is -36.7% (active). The figure for `COc1ccc(-c2cc(-c3nc(-c4cc(OC)c(OC)c(OC)c4)no3)[nH]n2)c(OC)c1` is 27% (inactive). Turning to `CCOc1ccc(OCC)c(NC(=O)CN(c2ccc(C)cc2)S(=O)(=O)c2c(C)n[nH]c2C)c1`, the activity change, negative = inhibition was -7.76% (inactive).

Regarding `COc1ccc(CN(C)C(=O)Cc2ccsc2)c(OC)c1OC`, the activity change, negative = inhibition was -6.5% (inactive). The result for `COc1ccc(CNC(=O)COC(=O)c2ccc(C)c(S(=O)(=O)N3CCOCC3)c2)cc1OC` reads 13.1% (inactive).

Source of the values: PubChem BioAssay AID504652 (National Center for Advancing Translational Sciences (NCATS), 2011).
